Measured values published in PubChem BioAssay (NCI).
Compounds without any hit were thinned out: in the full panel of roughly 79,000, 15% have a hit. A number with no mark means an inactive call. Active and inactive are the calls of the source. Rule as the data show it: active = growth inhibition above about 70%; inactive = the rest.

What was measured:
[1] = NCI Yeast Anticancer Drug Screen. Data for the rad50 strain (AID 155);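 also: 0% = growth of vehicle-only cultures of the same strain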; conditions: S. cerevisiae rad50 strain growth inhibition, hits give high values
Summary of the method: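 Genetically altered yeast (DNA repair pathway); compound treatment; growth inhibition vs vehicle ctrl.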

[2] = NCI Yeast Anticancer Drug Screen. Data for the mec2-1 strain (AID 157); conditions: S. cerevisiae mec2-1 strain, hits give high values
Summary of the method: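 Yeast mec2-1 mutant treated with compound. Readout: growth inhibition vs vehicle controls.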

[3] = NCI Yeast Anticancer Drug Screen. Data for the sgs1 mgt1 strain (AID 161);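 also: 0% = growth of cultures given vehicle only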; conditions: S. cerevisiae sgs1 mgt1 strain, hits give high values
Summary of the method: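 Genetically altered yeast, compound exposure, growth inhibition relative to vehicle.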

[4] = NCI Yeast Anticancer Drug Screen. Data for the cln2 rad14 strain (AID 165);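 also: 0% = growth equal to vehicle treated cultures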; conditions: S. cerevisiae cln2 rad14 strain, hits give high values
Summary of the method: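 cln2 rad14 yeast strain; compound exposure; growth inhibition read vs vehicle controls.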

[5] = NCI Yeast Anticancer Drug Screen. Data for the bub3 strain (AID 167); conditions: S. cerevisiae bub3 mutant strain, hits give high values
Summary of the method: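 Yeast carrying a defined mutation is treated with each compound, and growth is compared with that of vehicle-exposed cells to give inhibition.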

[6] = NCI Yeast Anticancer Drug Screen. Data for the mlh1 rad18 strain (AID 175); conditions: S. cerevisiae mlh1 rad18 strain growth inhibition, hits give high values
Summary of the method: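 Yeast w/ defined DNA-repair lesions; compound exposure; growth vs vehicle controls → % inhibition.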

[7] = at 5.0 µM (retest, dose inferred, filed as 0.5)
[8] = at 50.0 µM (retest, dose inferred, filed as 5.0)

C/C(=N\NC(=S)Nc1ccc(Cl)cc1)c1nc2ncccc2[nH]1
growth inhibition [1, 7]: 3%
growth inhibition [1, 8]: 98% (active)
growth inhibition ([1]; at 50.0 µM): 89.8% (active)
growth inhibition [2, 7]: -6%
growth inhibition [2, 8]: 98% (active)
growth inhibition ([2]; at 50.0 µM): 90.2% (active)
growth inhibition [3, 7]: 0%
growth inhibition [3, 8]: 96% (active)
growth inhibition ([3]; at 50.0 µM): 85.2% (active)
growth inhibition [4, 7]: -38%
growth inhibition [4, 8]: 99% (active)
growth inhibition ([4]; at 50.0 µM): 87.9% (active)
growth inhibition [5, 7]: -28%
growth inhibition [5, 8]: 95% (active)
growth inhibition ([5]; at 50.0 µM): 90.1% (active)
growth inhibition [6, 7]: -1%
growth inhibition [6, 8]: 98% (active)
growth inhibition ([6]; at 50.0 µM): 85.4% (active)

CC(C)CCOC(=O)Nc1cccc(Cl)c1
growth inhibition [1, 7]: 2%
growth inhibition [1, 8]: 76% (active)
growth inhibition ([1]; at 50.0 µM): 62.1%
growth inhibition [2, 7]: -4%
growth inhibition [2, 8]: 11%
growth inhibition ([2]; at 50.0 µM): 12.8%
growth inhibition [3, 7]: 0%
growth inhibition [3, 8]: 36%
growth inhibition ([3]; at 50.0 µM): 66.2%
growth inhibition [4, 7]: 1%
growth inhibition [4, 8]: -8%
growth inhibition ([4]; at 50.0 µM): 13.2%
growth inhibition [5, 7]: 47%
growth inhibition [5, 8]: 17%
growth inhibition ([5]; at 50.0 µM): -0.75%
growth inhibition [6, 7]: 4%
growth inhibition [6, 8]: 33%
growth inhibition ([6]; at 50.0 µM): 44%

O=C(O)/C=C/C(=O)NNc1nc2ccccc2s1
growth inhibition [1, 7]: -4%
growth inhibition [1, 8]: -1%
growth inhibition ([1]; at 50.0 µM): 23.1%
growth inhibition [2, 7]: -9%
growth inhibition [2, 8]: 2%
growth inhibition ([2]; at 50.0 µM): -5.25%
growth inhibition [3, 7]: 0%
growth inhibition [3, 8]: -25%
growth inhibition ([3]; at 50.0 µM): 50.3%
growth inhibition [4, 7]: -25%
growth inhibition [4, 8]: 1%
growth inhibition ([4]; at 50.0 µM): 23.1%
growth inhibition [5, 7]: -31%
growth inhibition [5, 8]: -21%
growth inhibition ([5]; at 50.0 µM): -13.2%
growth inhibition [6, 7]: -7%
growth inhibition [6, 8]: 20%
growth inhibition ([6]; at 50.0 µM): 70.2% (active)

CN(C)c1ccc(SC(=S)NCc2ccccc2)cc1
growth inhibition [1, 7]: 4%
growth inhibition [1, 8]: 92% (active)
growth inhibition ([1]; at 50.0 µM): 97.5% (active)
growth inhibition [2, 7]: -7%
growth inhibition [2, 8]: 92% (active)
growth inhibition ([2]; at 50.0 µM): 98.2% (active)
growth inhibition [3, 7]: -2%
growth inhibition [3, 8]: 82% (active)
growth inhibition ([3]; at 50.0 µM): 96.3% (active)
growth inhibition [4, 7]: -3%
growth inhibition [4, 8]: 28%
growth inhibition ([4]; at 50.0 µM): 95.8% (active)
growth inhibition [5, 7]: -8%
growth inhibition [5, 8]: 96% (active)
growth inhibition ([5]; at 50.0 µM): 97% (active)
growth inhibition [6, 7]: 4%
growth inhibition [6, 8]: 90% (active)
growth inhibition ([6]; at 50.0 µM): 94.4% (active)

C=Cc1cc(N=Nc2ccc([N+](=O)[O-])cc2)ccc1N(C)C
growth inhibition [1, 7]: 6%
growth inhibition [1, 8]: 12%
growth inhibition ([1]; at 50.0 µM): 48%
growth inhibition [2, 7]: -1%
growth inhibition [2, 8]: -2%
growth inhibition ([2]; at 50.0 µM): 4.2%
growth inhibition [3, 7]: 3%
growth inhibition [3, 8]: 25%
growth inhibition ([3]; at 50.0 µM): 4.6%
growth inhibition [4, 7]: -2%
growth inhibition [4, 8]: -15%
growth inhibition ([4]; at 50.0 µM): -25.9%
growth inhibition [5, 7]: 2%
growth inhibition [5, 8]: 6%
growth inhibition ([5]; at 50.0 µM): 2.55%
growth inhibition [6, 7]: -9%
growth inhibition [6, 8]: -12%
growth inhibition ([6]; at 50.0 µM): 47.7%

Fc1cccc(CSc2n[nH]c(=S)c3nc[nH]c23)c1
growth inhibition [1, 7]: 0%
growth inhibition [1, 8]: -3%
growth inhibition ([1]; at 50.0 µM): 9.9%
growth inhibition [2, 7]: -8%
growth inhibition [2, 8]: -1%
growth inhibition ([2]; at 50.0 µM): 10%
growth inhibition [3, 7]: -1%
growth inhibition [3, 8]: -10%
growth inhibition ([3]; at 50.0 µM): 15.4%
growth inhibition [4, 7]: -7%
growth inhibition [4, 8]: -14%
growth inhibition ([4]; at 50.0 µM): 40.8%
growth inhibition [5, 7]: -2%
growth inhibition [5, 8]: -3%
growth inhibition ([5]; at 50.0 µM): -3.85%
growth inhibition [6, 7]: -16%
growth inhibition [6, 8]: -16%
growth inhibition ([6]; at 50.0 µM): 5.1%

N=C(N)c1ccc(Nc2ccc(C(=N)N)cc2)cc1
growth inhibition [1, 7]: 20%
growth inhibition [1, 8]: 5%
growth inhibition ([1]; at 50.0 µM): 91.2% (active)
growth inhibition [2, 7]: 30%
growth inhibition [2, 8]: -7%
growth inhibition ([2]; at 50.0 µM): 86.3% (active)
growth inhibition [3, 7]: 19%
growth inhibition [3, 8]: 9%
growth inhibition ([3]; at 50.0 µM): 90% (active)
growth inhibition [4, 7]: 1%
growth inhibition [4, 8]: 14%
growth inhibition ([4]; at 50.0 µM): 72.2% (active)
growth inhibition [5, 7]: 21%
growth inhibition [5, 8]: 56%
growth inhibition ([5]; at 50.0 µM): 97.8% (active)
growth inhibition [6, 7]: 14%
growth inhibition [6, 8]: 39%
growth inhibition ([6]; at 50.0 µM): 91% (active)

Cc1ccc(SSCCCS(=O)O)cc1
growth inhibition [1, 7]: -1%
growth inhibition [1, 8]: -93%
growth inhibition ([1]; at 50.0 µM): 61.1%
growth inhibition [2, 7]: -3%
growth inhibition [2, 8]: 60%
growth inhibition ([2]; at 50.0 µM): 50.7%
growth inhibition [3, 7]: 6%
growth inhibition [3, 8]: 78% (active)
growth inhibition ([3]; at 50.0 µM): 83.8% (active)
growth inhibition [4, 7]: -12%
growth inhibition [4, 8]: 41%
growth inhibition ([4]; at 50.0 µM): 60.1%
growth inhibition [5, 7]: 4%
growth inhibition [5, 8]: 82% (active)
growth inhibition ([5]; at 50.0 µM): 66.3%
growth inhibition [6, 7]: 3%
growth inhibition [6, 8]: 66%
growth inhibition ([6]; at 50.0 µM): 75.2% (active)

CN(C)N=Nc1c(-c2cccs2)n[nH]c1C(F)(F)F
growth inhibition [1, 7]: 98% (active)
growth inhibition [1, 8]: 99% (active)
growth inhibition ([1]; at 50.0 µM): 99.4% (active)
growth inhibition [2, 7]: 99% (active)
growth inhibition [2, 8]: 100% (active)
growth inhibition ([2]; at 50.0 µM): 99.8% (active)
growth inhibition [3, 7]: 100% (active)
growth inhibition [3, 8]: 100% (active)
growth inhibition ([3]; at 50.0 µM): 99.6% (active)
growth inhibition [4, 7]: 99% (active)
growth inhibition [4, 8]: 99% (active)
growth inhibition ([4]; at 50.0 µM): 99.5% (active)
growth inhibition [5, 7]: 99% (active)
growth inhibition [5, 8]: 99% (active)
growth inhibition ([5]; at 50.0 µM): 99.5% (active)
growth inhibition [6, 7]: 99% (active)
growth inhibition [6, 8]: 99% (active)
growth inhibition ([6]; at 50.0 µM): 99.6% (active)

COC12CC(=O)C(C(C)=O)=C(O)C1(C)c1c(OC(C)=O)c(C)c(O)c(C(C)=O)c1O2 (centres undefined)
growth inhibition [1, 7]: 17%
growth inhibition [1, 8]: 57%
growth inhibition ([1]; at 50.0 µM): 45.1%
growth inhibition [2, 7]: 14%
growth inhibition [2, 8]: 63%
growth inhibition ([2]; at 50.0 µM): 52.3%
growth inhibition [3, 7]: 31%
growth inhibition [3, 8]: 73% (active)
growth inhibition ([3]; at 50.0 µM): 19.2%
growth inhibition [4, 7]: 19%
growth inhibition [4, 8]: 50%
growth inhibition ([4]; at 50.0 µM): 41%
growth inhibition [5, 7]: 62%
growth inhibition [5, 8]: 92% (active)
growth inhibition ([5]; at 50.0 µM): 43.5%
growth inhibition [6, 7]: 19%
growth inhibition [6, 8]: 64%
growth inhibition ([6]; at 50.0 µM): 92.8% (active)

CC1CCC(SC2CC(=O)CCC2=O)CC1 (centres undefined)
growth inhibition [1, 7]: 19%
growth inhibition [1, 8]: 98% (active)
growth inhibition ([1]; at 50.0 µM): 99% (active)
growth inhibition [2, 7]: 19%
growth inhibition [2, 8]: 99% (active)
growth inhibition ([2]; at 50.0 µM): 99.2% (active)
growth inhibition [3, 7]: 21%
growth inhibition [3, 8]: 99% (active)
growth inhibition ([3]; at 50.0 µM): 92% (active)
growth inhibition [4, 7]: 6%
growth inhibition [4, 8]: 99% (active)
growth inhibition ([4]; at 50.0 µM): 98.2% (active)
growth inhibition [5, 7]: 24%
growth inhibition [5, 8]: 98% (active)
growth inhibition ([5]; at 50.0 µM): 98.7% (active)
growth inhibition [6, 7]: -1%
growth inhibition [6, 8]: 98% (active)
growth inhibition ([6]; at 50.0 µM): 98.6% (active)

CC(C)Cn1cnc2c(SCc3ccccc3[N+](=O)[O-])nc(N)nc21
growth inhibition [1, 7]: 2%
growth inhibition [1, 8]: -4%
growth inhibition ([1]; at 50.0 µM): 90% (active)
growth inhibition [2, 7]: -4%
growth inhibition [2, 8]: -2%
growth inhibition ([2]; at 50.0 µM): 96% (active)
growth inhibition [3, 7]: 0%
growth inhibition [3, 8]: -2%
growth inhibition ([3]; at 50.0 µM): 56%
growth inhibition [4, 7]: -22%
growth inhibition [4, 8]: -3%
growth inhibition ([4]; at 50.0 µM): 82.2% (active)
growth inhibition [5, 7]: -1%
growth inhibition [5, 8]: -4%
growth inhibition ([5]; at 50.0 µM): 96.8% (active)
growth inhibition [6, 7]: 1%
growth inhibition [6, 8]: 2%
growth inhibition ([6]; at 50.0 µM): 84.8% (active)

CCC1(C)OC(=O)C(c2ccccc2)O1 (centres undefined)
growth inhibition [1, 7]: 1%
growth inhibition [1, 8]: -6%
growth inhibition ([1]; at 50.0 µM): 9.2%
growth inhibition [2, 7]: -2%
growth inhibition [2, 8]: 7%
growth inhibition ([2]; at 50.0 µM): -1.85%
growth inhibition [3, 7]: 5%
growth inhibition [3, 8]: -5%
growth inhibition ([3]; at 50.0 µM): -19.5%
growth inhibition [4, 7]: 2%
growth inhibition [4, 8]: 1%
growth inhibition ([4]; at 50.0 µM): 9.7%
growth inhibition [5, 7]: 2%
growth inhibition [5, 8]: 3%
growth inhibition ([5]; at 50.0 µM): -6.45%
growth inhibition [6, 7]: -2%
growth inhibition [6, 8]: -5%
growth inhibition ([6]; at 50.0 µM): 17.1%
